# PubChem BioAssay AID1671193 (National Center for Advancing Translational Sciences (NCATS), 2021)
# Out of some 150,000 compounds screened, about 180 (0.12%) were called active. About 6% were inconclusive and are not listed. The entries come from a sample that favours actives as a whole. A number with no mark means an inactive call. The call rests on the fitted dose curve; in most records, active means well fitted cell-killing curve with a large enough effect; inconclusive means small, poorly fitted or top-dose-only effect, or effect the other way; inactive means flat fitted curve, though single readings scatter.
# Test: GF-AFC viability counterscreen for inhibitors of alpha-synuclein gene (SNCA) expression; further: nearly all actives have a fitted effect of over 30% in size
# Conditions: HEK-293-SNCA-luc viability, GF-AFC fluorescence, 24 h; series mostly up to 57.1 µM; activity change, negative = cytotoxicity: at the top concentration
# Description: Assay Submitter (PI): Daniel R. Scoles Ph.D.
# Department of Neurology, University of Utah, Salt Lake City, Utah
# Accumulation of alpha-synuclein is a main underlying pathological feature of Parkinson's disease (PD) and alpha-synucleinopathies, for which lowering expression of the alpha-synuclein gene (SNCA) is a potential therapeutic avenue. Using a cell-based luciferase reporter of SNCA expression we performed a quantitative high throughput screen (qHTS) of 155,885 compounds in dose response. The screening assay was generated using genome editing to insert the luciferase gene downstream and in frame of the SNCA gene in HEK-293 cells (1). A viability counterscreen using GF-AFC was used to eliminate cytotoxic and false positive compounds. After in silico analysis (clustering, removal of frequent hitter nuisance chemotypes), inhibitor compounds from the primary screen were selected for follow up and re-tested at 11-doses in the SNCA-luc cells (luciferase and GF-AFC confirmation), and in CMV-luc expressing cell line to flag general transcriptional repressors.
# Described herein are the results of the GF-AFC viability counterscreen for SNCA inhibitors; inactivity (no decrease in fluorescence signal, not cytotoxic) is the desired output for this assay.
# 1. Dansithong, W., Paul, S., Scoles, D. R., Pulst, S. M., and Huynh, D. P. (2015) Generation of SNCA Cell Models Using Zinc Finger Nuclease (ZFN) Technology for Efficient High-Throughput Drug Screening. PLoS ONE 10, e0136930.
# SEQUENCE No. (e.g., 1, 2, 3, etc.); […] (e.g., Cells, Incubation, Reagent, etc.); VALUE; DESCRIPTION
# 1; Cells; 4 uL; Dispense 1500 HEK-293-SNCA-luc cells/well into Greiner 1536-well white / solid bottom tissue culture treated plate. The plate was covered with metal lids with gas-exchange holes.
# 2; Incubate; 24 hours; Incubate at 37C, 5% CO2, 95% RH.
# 3; Compounds; 23 nL; Compounds and controls were transferred via a Kalypsys Pin Tool (Wako USA) equipped with a 1536-slotted pin array. The plate was covered with metal lids with gas-exchange holes.
# 4; Incubate; 24 hours; Incubate at 37C, 5% CO2, 95% RH.
# 5; Dispense; 1 uL; Dispense Gly-Phe-7-amino-4-trifluoromethylcoumarin (GF-AFC, prepared at 125 uM in PBS) was added. The plate was covered with metal lids with gas-exchange holes.
# 6; Incubate; 30 min; Incubate at 37C, 5% CO2.
# 7; Detector; Fluorescence; Measure fluorescence with ViewLux microplate reader (PerkinElmer) equipped with 405/10 excitation and 540/25 emission filters.
# 8; Dispense; 3 uL; Dispense ONE-Glo ([…]) lucifase detection reagent was added to each well. Plates were covered with metal lids with gas-exchange holes.
# 9; Incubate; 15 min; Incubate at room temperature.
# 10; Detector; Luminescence; Measure luminescence with ViewLux microplate reader (PerkinElmer) equipped with clear filters.
# NOTES (numbers refer to sequence above)
# 1; HEK-293-SNCA-luc were cultured and suspended in phenol-red free DMEM (4.5 g/L glucose, 25 mM HEPES, cat #21063 (Thermo)).
# 3; Compounds were added to the assay plate in an 11-point intra plate dose response, 1:3 titration in DMSO with a final concentration range of […]. Vehicle-only plates, with DMSO being pin-transferred to every well, were inserted at the beginning of screening runs to confirm expected assay performance. Activity was normalized to wells containing medium only (-100% activity, full inhibition) and SNCA-luc cells treated with DMSO vehicle control (0% activity), contained on the same plate as test samples.
# 10; Signals were analyzed, and dose-response curves were fit using the Hill equation. Compounds in curve classes -1.1, -1.2, -2.1, -2.2 in the SNCA-luc assay were considered active. Compounds were eliminated from further consideration if also active (curve class -1.1, -1.2, -1.3, -1.4, -2.1, -2.2, -2.3, -2.4) in the GF-AFC cytotoxicity assay.
# Potency means the concentration at half of the fitted maximal effect.
Compound,"activity change, negative = cytotoxicity",Potency
CCOc1ccccc1CN1CCC(Cc2nc(-c3cccnc3)n[nH]2)C1 (stereo unspecified),-0.241%,
COc1ccc(NC(=O)c2nc3sccn3c2-c2cccnc2)cc1,-12.6% [at 87.6 µM],
COCC1CN(C2CCC2)CC12CCN(C(=O)c1ccc(C)s1)CC2 (stereo unspecified),11.7%,
COc1cccc(-c2cn3c(n2)N(C(=O)Cc2ccccc2)CCC3)c1,4.12%,
O=C(Nc1ccc(C(F)(F)F)cc1)C1=NO[C@@H]2CN(CCc3ccccc3)C[C@H]12,4.72% [at 87.6 µM],
CSCC(=O)N1CCC2(CC1)CC(c1ccccc1)CN(C)C2 (stereo unspecified),0.187%,
COc1ccc(S(=O)(=O)N2CCC(n3cnnc3-c3ccccc3)CC2)cc1Cl,11.8%,
O=C(COc1ccc(F)cc1)NC1CCN(c2cc(-c3ccccc3)[nH]n2)CC1,1.28%,
Cc1noc(C)c1CNC(=O)[C@H]1CN(Cc2ccccc2)C[C@H]1C(=O)O,-8.06%,
COc1ccc(-c2noc(C(=O)O)c2[C@@H](C)NS(=O)(=O)c2ccccc2)cc1,2.71% [at 87.6 µM],
O=C(NC1CCCc2c1[nH]c1c(Cl)cccc21)c1ccco1 (stereo unspecified),-11.1%,
CN1CCC2(CC1)Cc1ccccc1CN(C(=O)c1cccc(Cl)c1)C2,10.6%,
c1cnc2nc(C3CCN(C4CCCCC4)C3)[nH]c2c1 (stereo unspecified),-13.3% [at 87.6 µM],
COC[C@@H]1[C@H](NC(=O)C2(Cn3ccnc3)CC2)[C@@H]2CCO[C@H]12,0.192%,
O=C(Nc1cccc(Cl)c1)C1CCCN(c2ccnc3ccnn23)C1 (stereo unspecified),-11%,
O=C1[C@H]2CN(Cc3ccccc3F)C[C@H]2C(=O)N1CCN1CCc2ccccc2C1,4.45%,
CC1(CCCCc2ccccc2)COc2ccc(C(=O)N3CCNC(=O)C3)cc2N1 (stereo unspecified),10.4% [at 87.6 µM],
O=C(Cc1ccc(F)cc1)N1CN=C(C2CCN(Cc3ccc(F)cc3)CC2)N1,-6.57%,
COc1ccc2c(c1)OCC(C(=O)NCc1cc3cc(OC)ccc3[nH]1)C2 (stereo unspecified),-0.849%,
CCNC(=O)N1CCCC1c1noc(CCC(=O)NC2CCCC2)n1 (stereo unspecified),0.282%,
CN(C)C[C@@H]1CN(Cc2cccnc2)C[C@H]1NC(=O)Cc1cccc(F)c1,17.1%,
O=C(c1ccco1)N1CCC(O)(c2ccccc2)[C@H](N2CCCC2)C1 (stereo partly specified),-4.84%,
Cc1nc(N(C)C)ncc1C(=O)NC(C(=O)O)c1c(C)n[nH]c1C (stereo unspecified),-18%,

Compound,"activity change, negative = cytotoxicity",Potency
Cc1ccc(C(=O)N2C[C@@H](CO)[C@H](c3ccncc3)C2)c(C)c1,-0.327%,
COc1ccc(C(=O)N2CCC3(CC2)N(c2ccccc2)C(=O)CS3(=O)=O)cc1F,12.3%,
COc1ccc(OC)c2nc(-c3cccc(C)c3)c(CN3CCCC(O)C3)cc12 (stereo unspecified),-18%,
Cc1ccc(CSc2oc(-c3cccs3)nc2S(=O)(=O)c2ccc(C)cc2)cc1,9.59%,
O=C(NCC1CC1)c1cn(C2CN(C(=O)C3CCOC3)C2)nn1 (stereo unspecified),-3.5%,
COc1ccc(C(=O)N2C(C(=O)NCC(C)C)COC23CCN(C(=O)C2CCC2)CC3)cc1 (stereo unspecified),4.16%,
CC(C)Oc1ccc(CN2CCCC(COc3ccccc3C(=O)N3CCCC3)C2)cc1 (stereo unspecified),-12.6%,
O=C(CCCc1c[nH]c2ccccc12)N1CCC2(CC1)CC(CCOCC1CC1)CCO2 (stereo unspecified),-6.02%,
COc1ccccc1Nc1ccnc(N2CCC(C(=O)NCc3cccc(Cl)c3)CC2)n1,-6.27%,
COc1ccc(-c2nc(C(C)C)nc3c2CCN([S+](=O)([O-])c2cccc(C(F)(F)F)c2)CC3)cc1,-10.8%,
COC(=O)C1=C(C)N=C2SC=C(CC(=O)N3CCCC3)N2C1c1cccc(F)c1 (stereo unspecified),-2.14%,
CCOc1ccccc1NC(=O)N1CCCN(C)c2ccccc21,-9.62%,
CCN(CC)CCCCNc1ncc2cc(-c3c(Cl)cccc3Cl)c(NC(=O)NC(C)(C)C)nc2n1,,15 µM (active)
CCSc1ncc(Cl)c(C(=O)Nc2cc(C)ccc2C)n1,-4.44%,
O=C(NC1CCN(c2cc(-c3cccs3)[nH]n2)C1)c1ccc(Br)cc1 (stereo unspecified),-25.9%,
COc1cccc([C@@H]2CN(C(=O)CCCn3cnnn3)C[C@H]2C(=O)O)c1,6.48%,
O=C(Cc1cccc(F)c1)N1CCC2(CCC2N2CCOCC2)CC1 (stereo unspecified),18.3%,
COc1ccc(CNC(=O)C2CCN(c3cc(C(F)(F)F)nc(C)n3)CC2)cc1,-1.08%,
CCCNC(=O)N1CCC2(CC1)CC(C(=O)N1CCOCC1)N(C)C2 (stereo unspecified),-3.1%,
CCC1Oc2ccc(NC(=O)c3c(F)cccc3F)cc2CN(CCc2ccc(F)cc2)C1=O (stereo unspecified),6.09%,
CN(C)C[C@@H]1CN(S(C)(=O)=O)C[C@H]1NC(=O)c1nn(C)c2ccccc12,-3.91%,
O=C(c1ccc(F)cc1)N1CCN(c2cc(-c3ccc(F)cc3)[nH]n2)CC1,6.86%,
O=C(Cc1ccc(F)cc1)N1CCC(n2cc(-c3nc(-c4ccccc4)no3)nn2)CC1,-4.44%,
